Results from PubChem BioAssay AID588742 (Southern Research Specialized Biocontainment Screening …, 2011).
The whole screen tested about 1,800 compounds, of which about 410 (23%) were called active. Not all results are given here. Potency and affinity values are given separately. Values without a mark were called inactive. How the calls were made is not given here.

Experiment: viability of Vero cells under compound – cytotoxicity control for flavivirus capping enzyme inhibitors (AID 588742)
Settings: cytotoxicity counter-screen; series mostly up to 40 µM; viability: at the top concentration

Compound	viability [%]
CC1(OC(=O)CCc2ccccc2)C(=O)C=C2C=C(c3ccc(C#N)cc3)N(C3CCCC3)C=C2C1=O (centres undefined)	107
O=C1/C(=C\c2ccc(-c3ccccc3[N+](=O)[O-])o2)C(c2ccccc2)=NN1c1ccccc1	86.9
CCn1c(CSc2nnc3ccccn23)nc2cc(C(=O)O)ccc21	97.8
O=C(O)C1=CC[C@@H](c2ccc(Cl)cc2)N(S(=O)(=O)c2ccc(Cl)cc2)[C@H]1c1cccc(Cl)c1	87.2
Cc1ccc(Nc2ccc(N)cc2S(=O)(=O)O)cc1	85
COc1ccccc1CNC(=S)Nc1ccc(S(N)(=O)=O)cc1	92.7
Cc1ccc(C)c(S(=O)(=O)ON2C(=O)c3ccccc3C2=O)c1	109
CCOC(=O)c1c(-c2cccc(C)c2)csc1NC(=O)C1CC=CCC1C(=O)O (centres undefined)	108
Cc1ccc(C(=O)Nc2ccccc2C(=O)O)cc1S(=O)(=O)Nc1ccc(Br)cc1	101
COC(=O)c1ccc(N2NC(=O)/C(=C/c3ccc(-c4ccc(Cl)c(C(=O)O)c4)o3)C2=O)cc1	93.8
CC1(OC(=O)C2CCCC2)C(=O)C=C2C=C(c3ccsc3)N(CCc3ccccn3)C=C2C1=O (centres undefined)	97.4
CSc1nsc2nc(=O)c(/C=C3\C=Nc4ccccc43)c(N)n12	89.2
CC1=NN(Cc2ccccc2)C(=O)C1C(c1ccc(Cl)cc1)C(C#N)C#N (centres undefined)	82.8
Cc1ccc(F)c(NC(=O)/C(C#N)=C(\O)c2ccc(C(C)(C)C)cc2)c1	94.3
Cc1ccc(NC(=O)c2cccc(C(=O)Nc3ccc(C)cc3C(=O)O)c2)c(C(=O)O)c1	95.8
Cn1c(=O)c2[nH]c(-c3ccccc3)c(O)c2n(C)c1=O	105
O=C(O)c1ccc2c(c1)C(=O)N(c1ccc(/C=C/C(=O)c3ccccc3)cc1)C2=O	110
O=C(O)COc1ccc(/C=C/C(=O)c2ccc(C3CCCCC3)cc2)cc1	90.6
C#CCOc1c(Br)cc(/C=C2/C(=O)ON=C2C)cc1OC	92.8
CC(C(=O)Nc1ccc(O)cc1C(=O)O)N1C(=O)/C(=C\c2cccs2)SC1=S (centres undefined)	95.8
O=C1CC2CCCN2C=C1I (centres undefined)	94.8
c1cc2c(cc1CNc1ccc(N3CCOCC3)cc1)OCO2	101
Cc1ccc(-c2cc(C(=O)O)c3cc(Br)ccc3n2)o1	92.2
Cc1ccnc(NCc2ccccc2O)c1	101
O=C1C(Cl)=C(N2CCCC2)C(=O)N1c1ccccc1F	104

Compound	viability [%]
CN1CCN(C2=C(Cl)C(=O)N(c3ccc(Cl)c(Cl)c3)C2=O)CC1	106
O=C1C(Cl)=C(N2CCCCC2)C(=O)N1c1ccccc1	94.3
Cc1ccc(N2C(=O)C(Cl)=C(N3CCN(C)CC3)C2=O)c(C)c1	102
CCCCNC(=O)c1ccc2nc(-c3ccco3)c(-c3ccco3)nc2c1	96
CC1=NN(c2ccc(C)c(C)c2)C(=O)C1C(c1cccc(O)c1)C1C(=O)N(c2ccc(C)c(C)c2)N=C1C (centres undefined)	102
CCCCC1=CC2=C(c3ccco3)C(=O)C(C)(OC(=O)c3ccc(OC)cc3)C(=O)C2=CN1C(CO)CO (centres undefined)	98.4
C=CCOc1ccc(C(c2c(O)nc(SC)[nH]c2=O)c2c(O)nc(SC)[nH]c2=O)cc1	107
CC(=O)N1c2ccc(S(=O)(=O)N(C)CC(=O)Nc3ccccc3C)cc2CC1C (centres undefined)	108
O=C(CN1C(=O)/C(=C2/SC(=S)N(CCS(=O)(=O)O)C2=O)c2ccccc21)Nc1cccc(Br)c1	103
O=C(O)c1ccccc1NS(=O)(=O)c1ccc(NNC(=S)Nc2ccc(OC(F)F)cc2)c([N+](=O)[O-])c1	86.5
C=CCNc1nc(Nc2ccc([N+](=O)[O-])cc2)nc(OC)n1	94
O=C(Nc1ccc(Cl)cc1C(=O)O)c1ccc2c(c1)C(=O)N(Cc1ccco1)C2=O	103
C#CCOc1ccccc1/C=C1/C(=O)ON=C1C	93.1
COc1ccc(-c2csc(NC(=O)c3ccccc3Br)c2C(=O)O)cc1	94.8
Cc1ccc(/C=N/NC(=O)c2nnn(-c3nonc3N)c2CSc2ccccc2)s1	101
CCC(=O)OC1(C)C(=O)C2=COC(c3ccc(OC)cc3)=CC2=C(Br)C1=O (centres undefined)	91.3
CCc1ccc(Nc2ccc(C(=O)O)cc2[N+](=O)[O-])cc1	107
O=C(Nc1cc(S(=O)(=O)N2CCOCC2)ccc1O)c1ccc2c(c1)S(=O)(=O)c1ccccc1C2=O	95.9
O=S(=O)(Nn1c(O)c(C=C2N=c3ccccc3=N2)sc1=S)c1ccccc1	90.8
O=C1ON=C(c2ccc([N+](=O)[O-])cc2)/C1=C/c1ccccc1O	103
O=C(NCc1ccccc1)c1sc(=S)n2c1[nH]c(=O)c1ccccc12	98.5
Nc1scc2c(C(=O)O)nn(-c3ccccc3)c(=O)c12	103
CCOC(=O)c1sc(N2C(=O)C(O)=C(C(=O)c3ccco3)C2c2ccc([N+](=O)[O-])cc2)nc1C (centres undefined)	97.5
Cc1cc(O)c(C(C)C)cc1N=Cc1ccccc1O	91.1
